This passage reports growth results from PubChem BioAssay (NCI).

This is part of a sample that, as a whole, favours compounds with a hit. Of some 83,000 tested, about 20% had one in any assay.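 A percent growth of 40 corresponds to 60% growth inhibition; 0 means no net growth; -100 means all cells died. Active threshold: below 10.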 Calls of active or inactive are those of the source.

For this assay, the system named is SK-MEL-5 melanoma. Kind of assay: NCI-60 one-dose screen, 48 h (100 = growth as untreated, 0 = no growth, -100 = all killed). The following applies: 10 µM unless noted.
For `N#Cc1c(-c2ccccc2Cl)cc(-c2c[nH]c3ccccc23)[nH]c1=O`, the growth was 63.8% (inactive).
For `CN1CCN(/C(=N\c2sc(-c3ccccc3)nc2-c2ccccc2)c2ccccc2)CC1`, the growth is 75% (inactive).
On to `COc1ccc(-c2cc(C(=O)NCc3ccccc3)nn2-c2ccc(S(C)(=O)=O)cc2)cc1OC`, for which the growth was 97.1% (inactive).
In the case of `O=C(COc1ccc(NC(=O)Nc2ccc(Cl)c(Cl)c2)cc1)N=Nc1c(O)[nH]c2ccc(Cl)cc12` it was -83.8% (active); in that of `C=C1CC[C@@H]2[C@]3(C)COC(c4cn(-c5ccccc5)nc4-c4ccccc4)O[C@@H]3CC[C@@]2(C)[C@@H]1C/C=C1/C(=O)OC[C@H]1O` (stereo partly drawn), -100% (active); in that of `CC(=O)Nc1cccc(-c2nc3cc(-c4ccc(O)cc4)ccc3n2C)c1`, -9.75% (active).
In the case of `O=C(/C=C/c1ccc(-c2ccccc2)cc1)c1nc2ccccc2n1Cc1ccc(F)cc1` it was 47.9% (inactive); in that of `Cc1cc2nc3c4ccccc4n(CCNCCN(C)C)c3nc2cc1C`, -88.9% (active); in that of `c1ccc(-c2csc(Nc3cccc(Nc4nc(-c5ccccc5)cs4)c3)n2)cc1`, 21% (inactive).
Regarding `O=C(N/N=C/c1ccc(-c2ccc(O)cc2)s1)c1[nH]c2ccc(Br)cc2c1-c1ccccc1`, the growth was 5.31% (active).
In the case of `COCOc1cc2c(=O)c(C)c(C(=O)N[C@@H](Cc3ccccc3)C(O)C(=O)NCc3ccccc3)oc2cc1OC` (stereo partly drawn) it was 10.6% (inactive); in that of `COc1cc2oc(-c3cccc(C(=O)Nc4ccc(Cl)cc4)c3)cc(=O)c2c(OCCNC(=O)[C@@H](N)CCC(=O)O)c1OC`, 83.6% (inactive); in that of `Cn1cc(-c2nc(N)nnc2-c2c[nH]c3ccc(Br)cc23)c2cccnc21`, 26.3% (inactive).
For the molecule `O=C1c2c(c3c4cc(F)ccc4oc3c3[nH]c4ccc(Br)cc4c23)C(=O)N1O`, the growth is 6.06% (active).
For the molecule `CCCCNC(=S)Nc1ccc(OCc2nc3ccccc3[nH]2)cc1`, the growth was 78% (inactive).
In the case of `COc1cc(-c2ccc(/C=N/NC(=O)c3[nH]c4ccc(Br)cc4c3-c3ccccc3)s2)cc(OC)c1OC` it was 89.8% (inactive); in that of `C=C1CC[C@@H]2[C@]3(C)COC(c4cn[nH]c4-c4ccc(C)cc4)O[C@@H]3CC[C@@]2(C)[C@@H]1C/C=C1/C(=O)OCC1O` (stereo partly drawn), -63.9% (active).
In the case of `COc1cc2c(c(OC)c1OC)C(=O)CC(c1cccc(NC(=O)c3cc(N)ccc3Cl)c1)O2` (stereo not drawn) it was 35.8% (inactive); in that of `COc1cc2c(c(OC)c1OC)C(=O)CC(c1cccc(NC(=O)c3cccc(NC(=O)[C@H](C)NC(=O)OC(C)(C)C)c3)c1)O2` (stereo partly drawn), 25.9% (inactive); in that of `C=C1CCC2C3(C)COC(c4cc(F)cc(F)c4)OC3CCC2(C)C1CC(O)C1=CCOC1=O` (stereo not drawn), 77.8% (inactive).
As to `O=C(/C=C/c1ccc(O)c(O)c1)NC1CCOC1O` (stereo not drawn), the growth was 103% (inactive).
In the case of `C/C(=N\N=C1/C(=O)Nc2ccc(Cl)cc21)c1ccc2c(c1)Nc1ccccc1S2` it was -15.6% (active); in that of `CC(C)CCNC(=O)N/C(N)=N/c1nc2ccccc2s1`, 15.8% (inactive).
As to `OCNc1ccc(-n2cnc3cc(-c4ccc(O)cc4)ccc32)cc1C(F)(F)F`, the growth was 3.27% (active).
As for `C=C1CCC2C3(C)COC(c4ccc(F)cc4)OC3CCC2(C)C1C/C=C1/C(=O)OCC1O` (stereo not drawn), the growth was -90.3% (active).
On to `O=c1[nH]n(C(=S)N/N=C/c2ccccc2Cl)c(=O)c2ccccc12`, for which the growth is 5.82% (active).
`N#Cc1c(-c2cccc(Cl)c2Cl)cc(-c2ccc3ccccc3c2)[nH]c1=O`: the growth is 85.7% (inactive).
In the case of `Clc1cccc(Cl)c1/C=C/c1cc(/C=C/c2ccc(Br)cc2)c2ccccc2n1` it was 104% (inactive); in that of `CC(C)c1ccc2c(N)c(C(=O)Nc3ccc(C(F)(F)F)cn3)sc2n1`, 5.02% (active).
In the case of `CCN(CC)C(=O)N/C(N)=N/c1nc2ccccc2s1` it was -24.9% (active); in that of `O=C(COc1ccc(NC(=O)Nc2ccc(Cl)c(Cl)c2)cc1)N=Nc1c(O)[nH]c2ccc([N+](=O)[O-])cc12`, 90.7% (inactive).
Regarding `Cc1cc2c(cc1Cl)C(=O)/C(=C/c1ccc(F)cc1)O2`, the growth was 93% (inactive).
In the case of `CCCCOc1ccc(NC(=O)c2sc3nc(C)ccc3c2N)cc1` it was 3.73% (active).
In the case of `O=C1Nc2cc(Cl)ccc2/C1=C/c1cccc(OCc2ccccn2)c1` it was 6.08% (active).
As to `NS(=O)(=O)c1ccc(N=Nc2c(O)n(CC(=O)Nc3ccccc3Cl)c3ccccc23)cc1`, the growth is -1.56% (active).
With `O=C(Nc1cccc(-n2cnc3cc(-c4ccc(O)cc4)ccc32)c1)C1CC1`, the growth was 7.19% (active).
Turning to `C=C1CC[C@@H]2[C@]3(C)COC(c4cn[nH]c4-c4ccc(OC)cc4)O[C@@H]3CC[C@@]2(C)[C@@H]1C/C=C1/C(=O)OCC1O` (stereo partly drawn), the growth is -94.3% (active).
In the case of `CC(=O)Nc1ccc(-c2cn(-c3cccc(C(=O)Nc4ccc(N5CCN(C)CC5)cc4)c3)nn2)cn1` it was 87.8% (inactive).
